# Like-named read-outs stand apart in the source and are kept apart here.
# Assays:
# Parameters in all cases: species or system human, MV4-11 + K-562 + COLO205 + SK-N-BE2 + OVCAR-8
# CAMK2D = settings: read-out: apparent Kd, compound concentrations: 100 nM and 1000 nM (sheet 'Samples'), n = 1
# EGFR = settings: read-out: apparent Kd; compound concentrations: 100 nM and 1000 nM (sheet 'Samples'), CATDS: 1.7872150639672801E-2; n = 1
# AKT1 = settings: read-out: apparent Kd, n = 1
# CLK2 = settings: read-out: apparent Kd, compound concentrations: 100 nM and 1000 nM (sheet 'Samples'), n = 1
# CSNK1G3 = settings: read-out: apparent Kd, compound concentrations: 100 nM and 1000 nM (sheet 'Samples'), n = 1
# RPS6KA5 = settings: read-out: apparent Kd, n = 1
# DCTPP1 = settings: read-out: apparent Kd, n = 1
# PI4KA = settings: read-out: apparent Kd, n = 1
# LIMK1 = settings: read-out: apparent Kd, n = 1
# NQO1 = settings: read-out: apparent Kd, n = 1
# COX5A = settings: read-out: apparent Kd, n = 1
# ACOX1 = settings: read-out: apparent Kd, compound concentrations: 100 nM and 1000 nM (sheet 'Samples'), n = 1
# DDR2 = settings: read-out: apparent Kd; compound concentrations: 100 nM and 1000 nM (sheet 'Samples'), CATDS: 5.5525356317498699E-2; n = 1
# SIK3 = settings: read-out: apparent Kd, n = 1
# MET = settings: read-out: apparent Kd; compound concentrations:100 nM and 1000 nM (sheet 'Samples'); n = 1
# [1] = compound concentrations:100 nM and 1000 nM (sheet 'Samples')
structure (smiles),measurement,setting,value
CN(c1ccc(NC(=O)N2CCN(CCCN3CCOCC3)CC2)cc1)c1ccnc(Nc2ccc(CS(C)(=O)=O)cc2)n1.Cl [GW830899A],potency estimated from few doses,CAMK2D; CATDS: 3.7668858732559402E-2,430 nM
same,potency estimated from few doses,EGFR,2150 nM
CCn1c(-c2nonc2N)nc2c(-c3ccccc3)ncc(OCCCN)c21.CCn1c(-c2nonc2N)nc2c(-c3ccccc3)ncc(OCCCN)c21.O=C(O)C(F)(F)F.O=C(O)C(F)(F)F [GSK260205A],potency estimated from few doses,"AKT1; compound concentrations: 100 nM and 1000 nM (sheet 'Samples'), CATDS: 6.9127027959846404E-2",157 nM
Clc1cc(Cl)cc(Nc2ccnc(Nc3cc(Cl)cc(Cl)c3)n2)c1 [GSK175726A],potency estimated from few doses,CLK2; CATDS: 1.2027926669680101E-2,432 nM
O=C(O)C(F)(F)F.O=c1[nH]ccc2nc(N[C@@H]3CCNC3)nc(Nc3ccc4c(c3)S(=O)(=O)CC4)c12 [GSK2181306A],potency estimated from few doses,CSNK1G3; CATDS: 9.3335280079581504E-3,1060 nM
same,potency estimated from few doses,"RPS6KA5; compound concentrations: 100 nM and 1000 nM (sheet 'Samples'), CATDS: 8.4236521656491804E-3",1550 nM
Cc1cccc(Nc2nc(N[C@H]3CCNC3)ncc2C(N)=O)c1.Cl [GSK2197149A],potency estimated from few doses,DCTPP1; [1],1150 nM
same,potency estimated from few doses,PI4KA; [1],1420 nM
CC(C)Oc1ccc2c(-c3ccnc(Nc4ccc(N5CCN(C)CC5)cc4)n3)cnn2n1 [GW696155X],potency estimated from few doses,LIMK1; [1],576 nM
CCn1c(-c2cccnc2O)nc2cnccc21 [SB-736715],potency estimated from few doses,"AKT1; compound concentrations: 100 nM and 1000 nM (sheet 'Samples'), CATDS: 1.3570938887082299E-2",1610 nM
same,potency estimated from few doses,CSNK1G3; CATDS: 1.22763705207965E-2,2060 nM
same,potency estimated from few doses,"PI4KA; compound concentrations: 100 nM and 1000 nM (sheet 'Samples'), CATDS: 1.5744300181729402E-2",1170 nM
COc1cc[nH]c1/C=C1\C(=O)Nc2ccc(F)c(C#CC3(O)CCNCC3)c21.Cl [RO0282986-001],potency estimated from few doses,CAMK2D; CATDS: 2.4491980048065101E-2,142 nM
same,potency estimated from few doses,CLK2; CATDS: 1.56056735722173E-2,360 nM
c1cnn2ncc(-c3ccnc(Nc4ccc5c(c4)OCCO5)n3)c2c1 [GW806290X],potency estimated from few doses,"AKT1; compound concentrations: 100 nM and 1000 nM (sheet 'Samples'), CATDS: 2.02119935433384E-2",1930 nM
same,potency estimated from few doses,"NQO1; compound concentrations: 100 nM and 1000 nM (sheet 'Samples'), CATDS: 2.4144843754049801E-2",1040 nM
NCC(NC(=O)c1cc(-c2cn[nH]c2)c(-c2ccnc3[nH]ccc23)s1)c1ccccc1.NCC(NC(=O)c1cc(-c2cn[nH]c2)c(-c2ccnc3[nH]ccc23)s1)c1ccccc1.O=C(O)C(F)(F)F.O=C(O)C(F)(F)F (stereo not drawn) [GSK1325775A],potency estimated from few doses,"PI4KA; compound concentrations: 100 nM and 1000 nM (sheet 'Samples'), CATDS: 3.4236292814805502E-2",1310 nM
Cc1cc(-c2ccnc(Nc3cccc(C#N)c3)n2)cc(C)c1O [GSK1440913A],potency estimated from few doses,"COX5A; compound concentrations: 100 nM and 1000 nM (sheet 'Samples'), CATDS: 8.0504484678198804E-2",1300 nM
CCN(CC)Cc1ccc(Nc2nccc(-c3cnn4ncccc34)n2)cc1 [GW780056X],potency estimated from few doses,ACOX1; CATDS: 2.3991726091544201E-2,753 nM
same,potency estimated from few doses,CAMK2D; CATDS: 2.8805291945328802E-2,472 nM
CN(c1ccc(NC(=O)NCCN2CCOCC2)cc1)c1ccnc(Nc2ccc(CS(C)(=O)=O)cc2)n1.Cl [GW830365A],potency estimated from few doses,DDR2,940 nM
O=C1N=C(NCc2cccs2)O/C1=C\c1ccc2ncccc2c1 [RO4624208-000],potency estimated from few doses,"DCTPP1; compound concentrations: 100 nM and 1000 nM (sheet 'Samples'), CATDS: 5.0969349281877803E-2",1270 nM
CNCc1ccc(-c2cc(-c3nc(-c4ccc(S(=O)(=O)C(C)C)cc4)cnc3N)on2)cc1 [VE-822],potency estimated from few doses,NQO1; [1],1090 nM
Cc1ccccc1C1=C(c2cn(C)c3ccccc23)C(=O)NC1=O [RO0317612-000],potency estimated from few doses,ACOX1; CATDS: 0.16885310198044201,761 nM
same,potency estimated from few doses,"COX5A; compound concentrations: 100 nM and 1000 nM (sheet 'Samples'), CATDS: 0.16821535460753201",767 nM
CNCC#Cc1c(F)ccc2c1/C(=C/c1[nH]ccc1OC)C(=O)N2.Cl [RO0281601-001],potency estimated from few doses,ACOX1; CATDS: 2.54235943095352E-2,1140 nM
CCn1c(-c2nonc2N)nc2c(C#CC(C)(C)O)nc(O[C@@H](CN)c3ccccc3)cc21.O=C(O)C(F)(F)F [GSK1007102B],potency estimated from few doses,AKT1; [1],1120 nM
c1ccc(-c2n[nH]cc2Nc2ccnc3ccccc23)nc1 [GW694077X],potency estimated from few doses,CLK2; CATDS: 3.5523964233137598E-2,477 nM
same,potency estimated from few doses,"DCTPP1; compound concentrations: 100 nM and 1000 nM (sheet 'Samples'), CATDS: 2.52871729428043E-2",1400 nM
COc1cc(Nc2nccc(N3CCC(NC(=O)c4cccc(NC(C)=O)c4)C3)n2)cc(OC)c1OC (stereo not drawn) [GSK1379754A],potency estimated from few doses,"LIMK1; compound concentrations: 100 nM and 1000 nM (sheet 'Samples'), CATDS: 8.2781561075995602E-2",1830 nM
O=C(O)C(F)(F)F.O=C(O)C(F)(F)F.O=c1[nH]ccc2nc(N[C@@H]3CCCNC3)nc(Nc3ccc(S(=O)(=O)N4CCOCC4)cc3)c12.O=c1[nH]ccc2nc(N[C@@H]3CCCNC3)nc(Nc3ccc(S(=O)(=O)N4CCOCC4)cc3)c12 [GSK2177277A],potency estimated from few doses,"COX5A; compound concentrations: 100 nM and 1000 nM (sheet 'Samples'), CATDS: 6.6138643227552996E-3",1310 nM
same,potency estimated from few doses,CSNK1G3; CATDS: 7.8894585802162295E-3,605 nM
same,potency estimated from few doses,"SIK3; compound concentrations: 100 nM and 1000 nM (sheet 'Samples'), CATDS: 6.8651363479693096E-3",1090 nM
CNc1cc(-c2ccc3c(N)n[nH]c3c2)nc(N)n1 [GSK2224810A],potency estimated from few doses,NQO1; [1],1440 nM
Cl.Cl.NC[C@H](CC1CCCCC1)NC(=O)c1ccc(-c2ccnc3[nH]ccc23)s1.NC[C@H](CC1CCCCC1)NC(=O)c1ccc(-c2ccnc3[nH]ccc23)s1 [GSK1581428A],potency estimated from few doses,RPS6KA5; [1],1340 nM
Cc1occc1-c1nc(N)c(OC[C@@H](N)Cc2c[nH]c3ccccc23)cc1-c1cc2c(C)n[nH]c2cn1 [GSK1660450B],potency estimated from few doses,COX5A; [1],824 nM
same,potency estimated from few doses,SIK3; [1],154 nM
Cl.Cl.NCC(NC(=O)c1cc(-c2ccnc3[nH]ccc23)cs1)c1ccccc1.NCC(NC(=O)c1cc(-c2ccnc3[nH]ccc23)cs1)c1ccccc1 (stereo not drawn) [GSK1229959A],potency estimated from few doses,"RPS6KA5; compound concentrations: 100 nM and 1000 nM (sheet 'Samples'), CATDS: 1.83168013487864E-2",1240 nM
Nc1nc(-c2ccc3c(N)n[nH]c3c2)cc(N2CCCC(NC(=O)c3ccccc3)C2)n1 (stereo not drawn) [GSK2286775B],potency estimated from few doses,MET,2250 nM
same,potency estimated from few doses,NQO1; [1],1370 nM
CN(C)C(=O)/C(C#N)=C/c1ccc(-c2nc3cnc4[nH]ccc4c3n2C2CCCCC2)o1 [FM-381],potency estimated from few doses,COX5A; [1],756 nM
CCn1c(-c2nonc2N)nc2cncc(C(=O)N3CC[C@H](N)C3)c21.Cl [SB-772077-B],potency estimated from few doses,RPS6KA5; [1],48.3 nM
CCC(CC)(CC)n1cnc2c(N)ncnc21 [SKF-97620],potency estimated from few doses,CSNK1G3; CATDS: 2.4754449130961701E-2,1820 nM
same,potency estimated from few doses,"PI4KA; compound concentrations: 100 nM and 1000 nM (sheet 'Samples'), CATDS: 3.8493630683817899E-2",553 nM
COc1ccccc1CNC1=NC(=O)/C(=C/c2ccc3ncccc3c2)S1 [RO4503315-000],potency estimated from few doses,"DCTPP1; compound concentrations: 100 nM and 1000 nM (sheet 'Samples'), CATDS: 6.8298728287036994E-2",1390 nM
